HepG2 viability – HepG2 cytotoxicity, counter-screen for TGF-b inhibitors. HepG2 CAGA-GFP viability, ATP luminescence, 18 h. Potency, µM (doses to about 46.1 µM), hits mostly cytotoxic. actives 0.76% (n = 410,000). AID 588856
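CellTiter-Glo luminescence gave cytotoxicity after 18 hours at 37 degrees C. The cells were HepG2 CAGA-GFP in 1% FBS DMEM, stimulated with 500 pg/mL TGF-beta after compound addition. %Activity was normalised to no-cell wells (complete cell-killing) and DMSO (no toxicity), and curves were fitted and classified.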
HT1080NT lethal – kills 2HG-producing HT-1080-NT fibrosarcoma cells | HT-1080-NT fibrosarcoma viability, CellTiter-Glo ATP luminescence, 48 h | Potency, µM (series often up to 46.1 µM), actives largely listed as cytotoxic | actives 1.6% (n = 360,000);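 also: NT is the 2HG producing partner of a matched IDH1 knockdown line; nearly all actives have a fitted effect of over 55% in size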
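Toxicity toward the 2HG-producing NT line was scored as %Activity, normalised to DMSO and no-cell wells, from CellTiter-Glo luminescence after 48 hours' treatment.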
TGFb inhibitor – TGF-b pathway inhibition. actives 1.2% (n = 410,000). AID 588855. HepG2 CAGA-GFP TGF-b/SMAD3 reporter, GFP fluorescence, 18 h; TGF-beta stimulated, 500 pg/mL final. Potency, µM (top dose mostly 46.1 µM), actives largely listed as inhibitors; also: nearly all actives have a fitted effect of over 65% in size
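GFP signal (ex488/em500-530) from TGF-beta-stimulated HEPG2 CAGA-GFP cells, 500 pg/mL final, 18 h at 37 degrees C in DMEM plus 1% FBS, normalized to unstimulated and DMSO-stimulated controls.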
ATXN2 expr inh – inhibitors of ATXN2 expression; HEK-293 ATXN2-luciferase reporter, luminescence, 24 h; Potency, µM (doses to about 57 µM), actives largely listed as inhibitors; actives 0.72% (n = 360,000); AID 1745845; also: nearly all actives have a fitted effect of over 55% in size
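ATXN2-luciferase reporter cells (luciferase flanked by upstream and downstream ATXN2 gene portions) were treated 24 h at 37 °C with compounds at up to 57 uM. SteadyGlo luminescence gave expression; GF-AFC fluorescence gave viability.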
S2 tox – cell viability loss in ATXN counter-screen; actives 0.49% (n = 400,000); Potency, µM (highest dose often 56.7 µM), usual class: cytotoxic; S2 cells (HEK-293 line with an ATXN2-luciferase reporter) viability, CellTiter-Fluor protease fluorescence, 24 h; also: nearly all actives have a fitted effect of over 40% in size
HT1080 IDH1KD tx – toxicity to HT-1080 IDH1 knockdown cells (counter line). Potency, µM (series often up to 46.1 µM), hits mostly cytotoxic. HT-1080 IDH1 knockdown viability, ATP luminescence, 48 h. actives 2% (n = 360,000)
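% activity derives from luminescence (CellTiter-Glo), normalised to DMSO and no-cell wells. HT-1080-IDH1KD cells, 750/well, had 48 h compound exposure at 37 °C.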
Numbers stand for hits; i = inactive; ? = inconclusive; nt = no result shown; [ ] = dose if it differs, or a comment. Sampled rows, rich in hits. Any-hit rate of the full collection: about 3.8%. Calls follow the shape of the dose curve; as a rule, active = well fitted curve in the direction sought with a large enough effect; inconclusive = small, poorly fitted or top-dose-only effect, or another doubt; inactive = no such curve, though single readings can be large; an effect the other way counts as inactive or inconclusive.

SMILES	HepG2 viability	HT1080NT lethal	TGFb inhibitor	ATXN2 expr inh	S2 tox	HT1080 IDH1KD tx
CC(C)CNC(=O)c1c(N)n(Cc2ccco2)c2nc3ccccc3nc12	i	?	22.4µM	?	nt	?
CCOC(=O)[C@]12Cc3cc(Cl)ccc3[C@H]1N(C1CCCCC1)C(=O)c1cc(OC)ccc12	nt	2.31µM	nt	2.24µM	2µM	1.84µM
C[C@H](CO)N1C[C@H](C)[C@H](CN(C)S(=O)(=O)c2ccc(Cl)cc2)OCc2ccccc2-c2c(n(C)c3ccccc23)C1=O	i	?	?	?	?	?
CC[C@H](C)[C@@H]1NC(=O)CNC(=O)c2csc(n2)[C@H](C(C)(C)O)OC(=O)C(C)(C)[C@H](CCCC(C)(Cl)Cl)OC(=O)c2csc1n2	i	2.06µM	?	i	i	0.0731µM
CCOC(=O)[C@]12Cc3cc(C)ccc3[C@H]1N(C1CCCCC1)C(=O)c1ccccc12	nt	3.66µM	nt	4.47µM	3.55µM	3.66µM
COC1C(O)C(C)OC(OC2CCC3(C)C(CCC4C3C(O)CC3(C)C(C5=CC(=O)OC5)CCC43O)C2)C1O (centres undefined)	i	1.46µM	2µM	0.398µM	?	0.82µM
CN(C)c1ccc(/C=C/[N+](=O)[O-])cc1	i	?	i	i	i	23.1µM
CCOC(=O)c1c(-n2c(C)cc(/C=C3\C(=O)NC(=O)N(C)C3=O)c2C)sc2c1CCCC2	i	i	i	i	i	i
C[C@]12COC(=O)C[C@@H]1CC[C@@H]1[C@H]2CC[C@@]2(C)[C@H]1CC[C@]2(C)O	nt	nt	nt	i	nt	nt
CN1CC=C2C(C#N)=C(N)C(C#N)(C#N)C(c3ccncc3)C2C1 (centres undefined)	i	i	i	i	i	i
CCOC(=O)[C@]12Cc3cc(C)ccc3[C@H]1N(CCC(=O)OC)C(=O)c1ccccc12	nt	16.4µM	nt	i	17.8µM	13µM
CCOC(=O)[C@]12Cc3ccc(C)cc3[C@H]1N(C1CCCCC1)C(=O)c1ccccc12	nt	8.2µM	nt	11.2µM	12.6µM	5.8µM
Cc1cc(C)n(-c2nc(SCCN(C)C)c3c4c(sc3n2)CCCC4)n1	i	7.94µM	?	?	?	?
CNC(=O)Nc1ccc(C(=O)N/N=C\C23CC[C@@H](O)CC2(O)CC[C@@H]2[C@@H]3CCC3(C)C(C4=CC(=O)OC4)CCC23O)cc1 (some centres undefined)	i	?	i	?	i	?
COc1ccc(-c2c3c(nc4sc5c(Cl)nc(C)nc5c24)CCC3)cc1	i	i	i	i	?	i
Nc1c2c(nc3sc4c(c13)CCCC4)CCCC2	i	?	?	?	?	?
c1cc2c3c(cccc3c1)CC2	i	nt	i	nt	nt	nt
Cn1cc(C2=C(c3cn(C4CCN(Cc5ccccn5)CC4)c4ccccc34)C(=O)NC2=O)c2ccccc21	nt	nt	nt	?	i	nt
CC(O)C1C=CC=CC(=O)OC2CC3OC4C5OC5(C)C(O)CC4(COC(=O)C(O)C(C)CCO1)C2(C)C31CO1 (centres undefined)	i	?	0.447µM	?	?	nt
CN(C)C(=O)O/N=C(\N)COc1ccc(C(C)(C)C)cc1	i	11.6µM	?	nt	?	20.6µM
COc1cc(C2c3cc4c(c(O)c3CC3COC(=O)C32)OCO4)cc(OC)c1OC (centres undefined)	i	0.0052µM	i	i	?	?
CCCCCCCSc1cc(OC)c(CCN(C)C)cc1OC	i	i	?	22.4µM	nt	i
Cc1cccc(N2C(=O)NC(=O)/C(=C/c3ccc([N+](=O)[O-])o3)C2=O)c1	i	i	i	i	i	i
Cc1ccc(-c2cc(C(F)F)n3ncc(C(=O)N4CCc5ccccc5C4)c3n2)cc1	i	i	11.2µM	nt	i	i
CC1CCOC(=O)C=CC=CC(=O)OC2CC3OC4C5OC5(C)C(O)CC4(COC(=O)C1O)C2(C)C31CO1 (centres undefined)	i	?	0.282µM	0.267µM	0.267µM	nt
SMILES	HepG2 viability	HT1080NT lethal	TGFb inhibitor	ATXN2 expr inh	S2 tox	HT1080 IDH1KD tx
CCCNC(=O)c1c(N)n(Cc2ccco2)c2nc3ccccc3nc12	i	11.2µM	i	i	nt	?
O=c1c2ccccc2sn1-c1ccc(Cl)cc1	i	?	?	?	17.8µM	?
OC[C@H]1OC(O)C[C@@H](O)[C@@H]1O (some centres undefined)	i	?	i	i	i	i
CC1=CC2OC3CC4OC(=O)C=CC=CC(=O)OCCC(C)C(O)C(=O)OCC2(CC1)C4(C)C31CO1 (centres undefined)	nt	0.164µM	i	?	0.0844µM	nt
CCC1=Nc2cc(C(=O)N3CCC4(CC3)OCCO4)ccc2Sc2ccccc21	i	i	i	i	?	i
CCCCCSc1cc(OC)c(CCN)cc1OC	i	?	?	i	?	?
COc1ccc(Cn2c(N)c(C(=O)NCc3ccco3)c3nc4ccccc4nc32)cc1OC	i	?	15.8µM	?	i	?
CCOC(=O)N1CCN(C(=O)Cn2ncc3c4ccccc4n(Cc4ccc(F)cc4)c3c2=O)CC1	i	nt	?	?	?	nt
CCOc1cc2c(cc1OCC)-n1cccc1C(c1ccc(C(C)C)cc1)NC2 (centres undefined)	i	16.4µM	?	?	?	20.6µM
CCc1ccc(NC(=O)Cn2c(=O)oc3cc(S(=O)(=O)NCc4ccccc4)ccc32)cc1	i	nt	i	i	i	nt
Cc1nnc2n1-c1sc(CCc3ccc(CC(C)C)cc3)cc1C(c1ccccc1Cl)=NC2C (centres undefined)	nt	nt	nt	35.5µM	31.6µM	nt
COc1ccc(CCNc2oc(-c3ccc(OC)c(OC)c3)nc2P(=O)(OC)OC)cc1OC	i	i	i	i	?	i
Cc1cccc(N2CCN(C(=O)C34CC5CC(CC(C5)C3)C4)CC2)c1C	i	i	i	i	i	i
CCn1cc(C(=O)NCCc2ccc(OC)c(OC)c2)c(=O)c2cc(S(=O)(=O)N(C)C3CCCCC3)ccc21	i	nt	?	?	nt	nt
COc1ccccc1CNC(=O)C(NS(=O)(=O)c1ccc2c(c1)oc(=O)n2C)C(C)C (centres undefined)	i	i	i	i	i	i
Cc1cc(N2CCN(S(=O)(=O)c3ccc(Cl)cc3)CC2)c2ccccc2n1	10µM	?	14.1µM	?	?	?
Cc1cc(/C=C2\C(=O)NC(=O)N(c3ccc(Cl)cc3)C2=O)c(C)n1-c1sc2c(c1C#N)CCCC2	i	i	3.55µM	nt	?	?
CC1(C)C[C@H]2C=C(C=O)[C@]3(C=O)C[C@]3(C)[C@H]2C1	10µM	16.4µM	?	3.55µM	7.08µM	11.6µM
O=C(Nc1ccc2nc(SCC(=O)N3CCOCC3)sc2c1)c1ccc(Cl)cc1	i	nt	?	nt	nt	nt
CCCCN1CCS(=O)(=O)N(Cc2ccccc2Br)CC(C(=O)OC)C1 (centres undefined)	i	i	?	i	i	i
C[C@]12CC[C@H](O)C[C@H]1CC[C@@H]1[C@@H]2CC[C@]2(C)[C@@H](C3=CC(=O)OC3)CC[C@]12O	i	0.517µM	?	0.316µM	?	0.259µM
Cc1ccc(NC(=O)c2cc(S(=O)(=O)N3CCOCC3)c(Cl)cc2Cl)cc1	i	nt	?	?	?	nt
CCOc1cc2c(cc1OCC)-n1cccc1C(c1c(O)cccc1OC)NC2 (centres undefined)	i	20.6µM	i	i	i	20.6µM

Assay outcomes: PubChem BioAssay, National Center for Advancing Translational Sciences (NCATS)
